According to PubChem BioAssay AID651965 (National Center for Advancing Translational Sciences (NCATS), 2013):
About 6,400 (1.9%) of roughly 340,000 compounds were called active. Not shown: some 4% with an inconclusive outcome. The call rests on the fitted dose curve; in most records, active means well fitted falling curve with a large enough effect; inconclusive means small, poorly fitted or top-dose-only effect; inactive means no such curve, though single readings can be large or run the other way. The list comes from a sample in which actives are over-represented; it also holds similar structures and randomly drawn compounds.

target: ATP-dependent Clp protease proteolytic subunit (Bacillus subtilis (strain 168)) (UniProt P80244); assay: qHTS Assay for Activators of ClpP; further: the source files actives as falling curves though it sought activators and does not explain the sign; nearly all actives have a fitted effect of over 65% in size; settings: purified B. subtilis ClpP, FRET peptide cleavage, 20 min; series mostly up to 57.5 µM; activity change, negative = active: at the top concentration
Sequence (P80244 whole entry, looked up): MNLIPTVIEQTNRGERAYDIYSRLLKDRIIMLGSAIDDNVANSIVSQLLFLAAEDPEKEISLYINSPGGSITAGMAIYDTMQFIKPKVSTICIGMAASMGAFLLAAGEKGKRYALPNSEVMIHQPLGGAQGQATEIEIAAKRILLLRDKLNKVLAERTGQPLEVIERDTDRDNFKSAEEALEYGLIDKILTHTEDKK
Method in brief: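 FRET quenching reversal measured ClpP activation: 10 microg/mL B. subtilis ClpP at pH 8 with the FRET-FV decapeptide, read at 430 nm after 320 nm excitation. The 20-min minus 0-min signal was scaled between DMSO/no-enzyme wells and ADEP (5.8 microM final).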
Potency means the concentration at half of the fitted maximal effect.

Activity change, negative = active, inactive:
COc1cccc(C(O)c2nc(-c3ccc(C)c(C)c3)cs2)c1 (centres undefined) -3%
CN[C@H]1C[C@H]2c3cc(Oc4ccccc4C)ccc3CCN2C(=O)[C@H]1[C@H](C)O -4.92%
CCc1ccc(OC2(C)CCN(CCOc3ccc(C)cc3)C2)cc1 (centres undefined) -0.766%
CCc1nc2c(OCc3ccc(Cl)cc3Cl)cccn2c1N(C)C(=O)C(C)C 1.42%
OC[C@@H]1CN(Cc2cccs2)C[C@H](n2cnc3c(NC4CCCC4)ncnc32)O1 -2.11%
CCn1c(=O)c2cc(C(=O)Nc3cccc(C(C)=O)c3)sc2c2ccccc21 -5.57%
O=C(Cn1nc(C(F)(F)F)c2c1CCCC2)Nc1ccc(Cl)cc1 -1.07%
CCc1nc2ccc(C(=O)N3CCN(S(=O)(=O)CC)CC3)cn2c1N(C=O)CCC(C)C -1.82%
NS(=O)(=O)c1ccc(NC(=O)COC(=O)c2ccco2)cc1 -1.06%
COc1cccc(NC(=O)C2(C)CCN2Cc2ccccc2Cl)c1 (centres undefined) -0.477%
Cc1sc2c(c1C)c(=O)n(-c1ccccc1)c(=O)n2CC(=O)NCC1CCCO1 (centres undefined) 1.34%
COc1ccc(S(=O)(=O)NC(=O)C2(C)CCN2C(=O)COc2ccc(Cl)cc2)cc1 (centres undefined) -0.2%
OCCC#Cc1ccc(N2C(c3ccsc3)=Cc3ccc(F)cc3C2c2c[nH]c3ccccc23)cc1 (centres undefined) 2.41%
CN1OC[C@@H]2CN(C(=O)c3cccnc3)[C@H](c3ccc(N4CCCCC4)cc3)C[C@@H]21 -5.72%
C[C@H]1CN([C@@H](C)CO)C(=O)c2cc(C3=CCCCC3)cnc2O[C@@H]1CN(C)C(=O)Cc1ccccc1 -5.72%
CC(C)C[C@H]1CNC(=S)N1C[C@H]1CCCN1C[C@H](Cc1ccc(O)cc1)N1C[C@H](Cc2ccc(O)cc2)N(CC2CCCCC2)C1=S 1.83%
COc1cc(CNc2ncnc3c2ncn3[C@H]2CN(Cc3cccs3)C[C@@H](CO)O2)cc(OC)c1OC -1.33%
CCc1nc2ccc(C(=O)N3CCN(c4cc(Cl)ccc4C)CC3)cc2nc1CC -26.7%
CC(=O)c1ccc(Nc2nc(C(N)c3ccccc3Cl)cs2)cc1 (centres undefined) -11.1%
CC1(C(=O)NCc2cccc3ccccc23)CCN1Cc1ccc(-c2ccccc2)o1 (centres undefined) -22.3%
COC(=O)[C@]12CCCCC=C1N(Cc1ccc3c(c1)OCO3)C(=O)[C@H](CC(=O)N1CCOCC1)C2 2.24%
Cc1nc2c(OCC(=O)C(C)(C)C)cccn2c1N(C)Cc1cccs1 -7.89%
Cc1cccc(CN2CCN(C3CN(Cc4cn(Cc5ccccc5F)nn4)S(=O)(=O)C3)CC2)c1 (centres undefined) -1.38%
COc1ccc(-c2cc3ccc(OCc4nn[nH]n4)cc3oc2=O)cc1 12.2%
O=C(COc1ccccc1Cl)N1N=C(c2cccs2)CC1c1ccco1 (centres undefined) 4.14%
Cc1ccc(-n2c(N)c(C(=O)N3CCOCC3)sc2=S)c(C)c1 0.999%
C[C@@H]1CN([C@@H](C)CO)C(=O)c2c(c3ccccc3n2C)-c2ccccc2CO[C@H]1CN(C)C(=O)C1CC1 -28.9%
O=C1C[C@H]2C=CCc3cccc(c32)CN1Cc1ccccc1 -2.81%
COCCn1c(C)cc(C(=O)COC(=O)CNC(=O)c2ccco2)c1C -1.27%
CCCCC(=O)N(C)c1c(CC)nc2c(OCc3ccc(S(C)(=O)=O)cc3)cccn12 -1.17%
COc1ccccc1CNC(=O)c1ccc(NC(=O)N2CC(C)Sc3ccccc32)cc1 (centres undefined) -7.1%
O=c1cc(CN2CCCCCCC2)c2c(ccc3ccccc32)o1 5.01%
CCOC(=O)C(=Cc1ccccc1)C(=O)c1ccccc1 -0.195%
Cc1c(CCO)sc[n+]1CC(=O)c1ccc2ccccc2c1 3.84%
CN1CCN(C(=O)c2ccc(-c3cc4nc(NCc5cccnc5)n(C)c(=O)c4s3)cc2)CC1 4.86%
Cc1ccc2c(CN3CCN(S(=O)(=O)c4ccccc4C(F)(F)F)CC3)cc(=O)oc2c1 -9.85%
N#Cc1ccc[n+](CC(=O)c2ccc(O)c(O)c2)c1 -0.287%
CCC(c1nc2ccccc2[nH]1)n1c(=O)c(-c2cccs2)nc2ccccc21 (centres undefined) 3.79%
CS(=O)(=O)N1CCCCC1c1cc(C(=O)NCc2ccccc2)no1 (centres undefined) -3.64%
CC(=O)Oc1ccc(-c2nc3c(C)cccc3c(=O)o2)cc1 -2.1%
Cc1ccc([C@H]2N[C@]3(CCCN(Cc4ccccc4)C3=O)[C@H]3C(=O)N(Cc4ccccc4)C(=O)[C@@H]23)cc1 1.37%
O=C(CCN1C(=O)c2ccccc2C1=O)NCCN1CCOCC1 -4.16%
CC1(c2cccc(Br)c2)NC(=O)N(CC(=O)NCCC2=CCCCC2)C1=O (centres undefined) 2.55%
CC(=O)Nc1cc(-c2ccc(N3CCN(C)CC3)cc2)cn2c(-c3ccc(F)cc3)cnc12 -15%
CC(=O)C1=CCC(c2ccccc2)N(S(=O)(=O)c2ccc(C)cc2)C1 (centres undefined) -14%
Cc1ccc(Cc2c(-c3ccc(Cl)cc3)nc3c4ccccc4ccn23)cc1 49.9%
CCc1ccc(OCCCn2c(CCCNC(=O)C3CCCCC3)nc3ccccc32)cc1 1.41%
OC[C@H]1O[C@@H](c2nc(-c3nc(-c4ccc(F)cc4)no3)cs2)[C@H](O)[C@@H](O)[C@H]1O -1.14%
C=C1C(=O)[C@]23C[C@H]1CCC2[C@@]1(C)C(C[C@@H]3O)[C@](C)(C(=O)O)CC[C@@H]1O (some centres undefined) 0.0201%
COc1cc2c(C(=O)O)c(C)n(C)c2c2ccccc12 3.23%
Nc1ncnc2c1ncn2[C@@H]1O[C@H](C(=O)NCC(F)(F)F)[C@@H](O)[C@H]1O 1.54%
COC(=O)[C@]12CCCCC=C1N(Cc1ccc3c(c1)OCO3)C(=O)[C@H](CC(=O)NCc1cccs1)C2 -1.48%

Potency, inactive:
COc1ccc(Cl)cc1-c1cc(C(=O)Nc2cc(OC)c(OC)c(OC)c2)[nH]n1

Potency, active:
CCOC(=O)c1[nH]c2ccc(OC)cc2c1NC(=O)N1CCOCC1 25.1 µM
O=C(Cc1c(O)c2ccccc2[nH]c1=O)NCc1ccccc1 20 µM
Cn1c(=O)c2[nH]c(NCC3CCCO3)nc2n(-c2ccccc2)c1=O (centres undefined) 28.2 µM
CC(C)C(=O)Nc1ccc2oc(=O)ccc2c1 35.5 µM
Cc1ccc(-c2ccc(=O)n(CC(=O)NCCCN3CCCCC3)n2)cc1 14.1 µM
Cc1ccc(C(=O)OC(C)CN2CCOCC2)cc1 (centres undefined) 39.8 µM
CCCNc1ncnc2c1c(-c1ccccc1)cn2-c1ccc(OCC)cc1 25.1 µM
CCOC(=O)c1ccc(COC(=O)c2cc(=O)[nH]c3ccccc23)o1 15.8 µM
Cn1c(NN)nc2sc3c(c2c1=O)CCC3 11.2 µM
CC(C)Cn1c(N)c(C(=O)NCc2cccs2)c2nc3ccccc3nc21 7.08 µM
Cc1cc(NC(=O)Cn2nc(C(F)(F)F)c3c2CCCC3)no1 28.2 µM
